Assay results from the supplement of paper PMC12024529.

test system: HEK293 WT BDD-FVIII-Gluc; experiment: secreted FVIII-Gluc luciferase Z-score vs DMSO control; higher = more FVIII-Gluc secretion; conditions: 5 µM
Procedure: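 Natural plant-compound library (480 compounds, ST catalogue IDs) screened on HEK293 cells stably expressing WT BDD-FVIII-Gaussia luciferase fusion at 5 µM. Secreted Gluc activity in the medium is given as a Z-score relative to DMSO controls.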

Point of comparison: `C=C[C@H]1CN2CCC1C[C@@H]2C(O)c1ccnc2ccccc12` (some centres undefined), “secreted FVIII-Gluc luciferase Z-score” value 0.484. Against it:
- CC1=CC(=O)C2=C(C)C[C@H](O)[C@H]3[C@H](C)C(=O)O[C@@H]3C12 (some centres undefined) — lower, -0.726
- O=CN1C[C@@H]2C[C@H](C1)c1cccc(=O)n1C2 — higher, 0.583
- COc1cc([C@@H]2c3cc4c(cc3[C@H](O)[C@H]3COC(=O)[C@H]23)OCO4)cc(OC)c1OC — lower, -3.94
- COc1ccc2c(c1)[nH]c1c(C)nccc12 — lower, -2.87
- COc1cc2c(cc1OC)-c1c(OC)c(OC)c(C=O)c3c1[C@H](C2)N(C)CC3 — lower, 0.0709
- C=C[C@H]1CN2CCC1CC2c1[nH]c2ccccc2c1CCO (some centres undefined) — higher, 0.502
- CN1C[C@H](CNC(=O)OCc2ccccc2)C[C@@H]2c3cccc4c3c(cn4C)C[C@H]21 — lower, -0.629
- COc1ccc2c(c1O)-c1c(OC)c(OC)cc3c1C(C2)N(C)CC3 (centres undefined) — higher, 0.615
- O=c1cccc2n1CC1CC2CN(CCO)C1 (centres undefined) — higher, 0.624
- CCN1CC2(COC(=O)c3ccccc3N3C(=O)CC(C)C3=O)CC[C@H](OC)[C@@]34C5C[C@@H]6[C@@H](OC)C[C@@](O)(C5[C@H]6OC)[C@](O)([C@@H](OC)C23)[C@@H]14.[O-][Cl+3]([O-])([O-])O (some centres undefined) — lower, 0.461
- CN1CC(C(=O)NC2(C)OC3(O)C4CCCN4C(=O)C(Cc4ccccc4)N3C2=O)C=C2c3cccc4[nH]cc(c34)CC21 (centres undefined) — higher, 0.871
- C/C=C1/C[C@@H](C)[C@](O)(CO)C(=O)OCC2=CCN3CC[C@@H](OC1=O)[C@@H]23 — lower, -1.37
- CC(C)C1(NC(=O)[C@@H]2C=C3c4cccc5[nH]cc(c45)C[C@H]3N(C)C2)O[C@@]2(O)[C@@H]3CCCN3C(=O)[C@H](Cc3ccccc3)N2C1=O (some centres undefined) — higher, 1.35
- COc1cccc2c1cc([N+](=O)[O-])c1c(C(=O)O)cc3c(c12)OCO3 — lower, 0.158
- O=c1ccc2cc(OC3OC(CO)C(O)C(O)C3O)c(O)cc2o1 (centres undefined) — lower, 0.455
- CN1Cc2c(ccc3c2OCO3)C2C(O)Cc3cc4c(cc3C21)OCO4 (centres undefined) — lower, -5.22
- O=C1C=C2C=C[C@@H]3C[C@@]2(O1)[C@H]1CCCCN31 — higher, 0.666
- Cc1nccc2c1[nH]c1ccccc12 — lower, -0.617
- COc1ccc(CC2NCC(O)C2OC(C)=O)cc1 (centres undefined) — lower, -4.62
- CN1[C@@H]2CC[C@H]1CC(OC(=O)C(CO)c1ccccc1)C2 (some centres undefined) — lower, -0.395
- COc1cc2c(cc1O)CCNC2C (centres undefined) — lower, 0.0191
- CNC(=O)Oc1ccc2c(c1)C1(C)CCN(C)C1N2C (centres undefined) — higher, 0.602
- CN1CCc2cc3c(cc2[C@H]1[C@@H]1OC(=O)c2c1ccc1c2OCO1)OCO3 — higher, 0.754
- C=C1C/C(=C/C)C(=O)O[C@@H]2CCN3CC=C(COC(=O)[C@]1(C)O)[C@H]23 — higher, 0.649
- COc1cc2c(cc1OC)C(C)NCC2 (centres undefined) — lower, 0.0745
- CC1(C)S[C@@H]2[C@H](N)C(=O)N2[C@H]1C(=O)O — lower, -1.19
- COc1ccc2c(c1OC)C(=O)O[C@H]2[C@@H]1c2cc3c(cc2CCN1C)OCO3 — lower, 0.0229
- COc1ccc(Cc2nccc3cc(OC)c(OC)cc23)cc1OC — lower, -0.721
- C[C@]1(C(=O)O)CCC[C@]2(C)c3cc(O)ccc3CC[C@@H]12 — lower, -1.23
- CC(=O)OC1CC(OC2C(O)CC(OC3C(O)CC(OC4CCC5(C)C(CCC6C5CC(O)C5(C)C(C7=CC(=O)OC7)CCC65O)C4)OC3C)OC2C)OC(C)C1OC1OC(CO)C(O)C(O)C1O (centres undefined) — lower, -4
- OC[C@@H]1CCCN2CCCC[C@H]12 — lower, -0.141
- C[C@@H](CO)NC(=O)[C@@H]1C=C2c3cccc4[nH]cc(c34)C[C@H]2N(C)C1 — lower, 0.475
- CN[C@@H](Cc1c[nH]c2ccccc12)C(=O)O — lower, 0.0662
